ADAM10 inh = ADAM10 inhibition, QFRET primary screen; AID 720582; recombinant ADAM10, EDANS/DABCYL FRET peptide cleavage, 3 h; inhibition, % at 7 µM; 370,000 compounds, 0.62% hits;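 active means inhibition above a per-campaign cutoff equal to the mean of compounds falling between control-based bounds plus 3 SD, cut at about 20% in these data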
PLC-beta3 inh = blocks human PLC-beta3 enzyme activity. inhibition, % at 12.2 µM. AID 720704. Q01970. Purified PLC-beta3, fluorogenic substrate, fluorescence. 370,000 compounds, 0.18% hits; in the data active means inhibition above about 11%
ADAM17 inh = ADAM17 inhibition, QFRET primary screen; 370,000 compounds, 0.83% hits; recombinant ADAM17, EDANS/DABCYL FRET peptide cleavage; inhibition, % at 6.95 µM; P78536;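 active means inhibition above the mean of compounds lying between control limits plus 3 SD, set per campaign, cut at about 8.5% in these data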
proKLK7 act = activates the human kallikrein-7 zymogen | purified proKLK7, EDANS-DABCYL substrate fluorescence; 100% is mature enzyme control, 0% vehicle | 370,000 compounds, 0.9% hits | AID 652039 | P49862 | activation, % at 7 µM;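 active means activation above the mean of all tested compounds plus 3 SD, computed per campaign excluding outliers beyond control limits, cut at about 13% in these data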
Target sequence (P49862 whole entry, looked up): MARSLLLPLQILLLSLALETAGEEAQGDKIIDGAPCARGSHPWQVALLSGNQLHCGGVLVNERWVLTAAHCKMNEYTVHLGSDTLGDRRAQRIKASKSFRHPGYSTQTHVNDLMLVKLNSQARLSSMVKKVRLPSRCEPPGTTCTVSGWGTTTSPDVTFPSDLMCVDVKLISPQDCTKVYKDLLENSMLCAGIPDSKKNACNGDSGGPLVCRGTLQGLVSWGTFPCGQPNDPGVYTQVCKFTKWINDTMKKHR
PLC-gamma1 inh = PLC-gamma1 (human) inhibition, primary screen; P19174; 370,000 compounds, 0.84% hits; AID 720700; inhibition, % at 12.2 µM; purified PLC-gamma1, fluorogenic substrate, fluorescence; in the data active means inhibition above about 9.5%
ADAM10 confirm = human ADAM10 inhibition, confirmation; inhibition, % at 6.95 µM; shares compounds with ADAM10 inh; ADAM10 QFRET peptide cleavage, EDANS fluorescence; 2,100 compounds, 1% hits;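 active means inhibition above about 20% chosen separately for each screening run, limit read from the data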
ADAM17 ctr = ADAM17 inhibition, counter-screen for ADAM10 exosite hits | shares compounds with ADAM10 inh | ADAM17 QFRET peptide cleavage, EDANS fluorescence | inhibition, % at 6.95 µM | 2,100 compounds, 0.5% hits;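 active means mean triplicate inhibition above the solvent-only control wells' mean plus 3 SD, cut at about 12% in these data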
ADAM10 counter = counter-screen for ADAM17 exosite inhibitors: inhibitors of human ADAM10; shares compounds with ADAM17 inh; recombinant ADAM10, EDANS/DABCYL FRET peptide cleavage, 3 h; inhibition, % at 6.95 µM; 2,900 compounds, 47% hits; AID 743256;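 active means mean inhibition over the triplicate runs exceeds the activity threshold set in the earlier primary screen, cut at about 20% in these data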
ADAM17 confirm = human ADAM17 inhibition, confirmation; recombinant ADAM17, EDANS/DABCYL QFRET peptide cleavage; 2,900 compounds, 65% hits; inhibition, % at 6.95 µM; shares compounds with ADAM17 inh;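 active means mean inhibition across replicates above the hit cutoff set in the primary screen, cut at about 8.5% in these data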
Numbers stand for hits; n = inactive; x = not tested or not shown. Rows were chosen to be rich in hits. Some 2.9% of all compounds tested hit in one or more screens of this group.

SMILES	ADAM10 inh	PLC-beta3 inh	ADAM17 inh	proKLK7 act	PLC-gamma1 inh	ADAM10 confirm	ADAM17 ctr	ADAM10 counter	ADAM17 confirm
CN1C(=O)c2cc(NC(=O)Nc3ccccc3)ccc2OC[C@H]2O[C@@H](CC(=O)Nc3cc(F)ccc3F)CC[C@@H]21	n	n	n	n	n	x	x	x	x
C[C@@H]1CN([C@@H](C)CO)C(=O)c2cc(Br)cnc2O[C@@H]1CN(C)S(=O)(=O)c1ccc(F)cc1	n	n	n	n	n	x	x	x	x
COc1ccc(C(=O)OCC(=O)Nc2ccc(Cl)c(C(F)(F)F)c2)c(OC)c1OC	20.2	n	8.7	n	n	n	n	22.5	12.6
Cc1cc(C)cc(-n2c(SC(C)C(=O)NCc3ccc4c(c3)OCO4)nc3ccccc3c2=O)c1 (stereo not drawn)	22.7	n	10.6	n	n	n	n	n	11.3
CC(C)C[C@H](NC(=O)c1[nH]cnc1C(=O)N[C@@H](C)C(=O)OCc1ccccc1)C(=O)OCc1ccccc1	25	n	12	n	11	n	n	40	21
CCN(c1ccc(NC(=O)COC(=O)/C=C/c2cccs2)cc1)C(C)C	34.4	n	17.5	n	n	n	n	33.1	17.8
CCC(=O)NC(c1ccc(C)cc1)c1cc([N+](=O)[O-])c2cccnc2c1O (stereo not drawn)	n	n	n	n	n	x	x	x	x
COc1ccc(CNC(=O)CN(Cc2ccc(Cl)cc2)S(=O)(=O)c2ccccc2)cc1	24.3	n	18.1	n	n	n	n	n	14.3
COc1ccc(C)c2sc(NC(=O)C3=COCCO3)nc12	n	n	n	n	n	x	x	x	x
CCc1nc2ccc(C(=O)Nc3cccc(OC)c3)cn2c1N(CC)Cc1cccc(Br)c1	21.7	n	10.8	n	n	n	n	26.8	11.5
CCc1ccc(NC(=O)C(C)OC(=O)c2ccc(NS(=O)(=O)c3ccc(C)c([N+](=O)[O-])c3)cc2)cc1 (stereo not drawn)	28.7	n	11.8	n	n	n	n	27.2	17.5
OCc1nc2ccccc2n1CCOc1ccccc1	n	n	n	n	n	x	x	x	x
CC(C)(C)c1ccc2c(c1)OC(C(=O)N/N=C\c1ccccn1)CO2 (stereo not drawn)	20.5	n	11.8	n	n	n	n	n	n
Cc1onc(-c2c(F)cccc2Cl)c1C(=O)Nc1cc(S(=O)(=O)N2CCCCC2)ccc1O	27.2	n	11.7	n	n	n	n	40.0	17.8
COc1ccc(-n2c(SCC(=O)Nc3cc(C)c(NC(=O)c4ccccc4)cc3OC)nnc2-c2ccco2)cc1	24	n	12	n	n	n	n	n	8.7
CCCCc1c(-c2ccccc2OC)ncn1Cc1ccc(Br)cc1	n	n	n	n	n	x	x	x	x
CCc1nc2ccc(C(=O)NCCCN3CCCC3=O)cn2c1N(C)CCC(C)C	n	n	n	n	n	x	x	x	x
COc1cccc(OC)c1C(=O)OCC(=O)Nc1ccc(OC(F)(F)F)cc1	27.3	n	10.3	n	n	n	n	n	n
COC(=O)C1=C(C)NC(=S)NC1c1cccc(OC)c1 (stereo not drawn)	n	n	n	n	n	x	x	x	x
CCc1nc2ccc(C(=O)Nc3cccc(NS(C)(=O)=O)c3)cn2c1N(CC)Cc1cccc(Br)c1	36.0	n	14.9	n	n	n	n	23.3	13.4
CCCCn1c(N)c(Sc2ccccc2[N+](=O)[O-])c(=O)[nH]c1=O	n	n	n	n	n	x	x	x	x
COc1ccccc1C(=O)Nc1ccc(S(=O)(=O)N2CCc3ccccc32)cc1	n	n	n	n	n	x	x	x	x
CCCC(=O)N1CCCC1(C)C(=O)Nc1ccc(OC(F)F)cc1 (stereo not drawn)	n	n	n	n	n	x	x	x	x
CC(C)C[C@H](NC(=O)c1nc[nH]c1C(=O)NC1CCN(C(=O)OC(C)(C)C)CC1)C(=O)OC(C)(C)C	24	n	9.4	n	n	n	n	32	16
CC(=O)O[C@@H]1CCC[C@@]2(C(=O)N(Cc3ccccc3)c3ccc(-c4c(C)noc4C)cc32)[C@H]1NC(=O)CCc1ccccc1	23.2	n	10.3	n	n	n	n	n	10.6
CCS(=O)(=O)c1nc(S(=O)(=O)c2ccc(Cl)cc2)c(N2CCN(C)CC2)s1	n	n	n	n	n	x	x	x	x
CCOC(=O)N1CCN(c2nc3ccc(C(=O)c4ccccc4)cc3n3cnnc23)CC1	n	n	n	n	n	x	x	x	x
c1ccc(C(c2nnnn2C2CCCC2)N2CCN(c3nc4ccccc4s3)CC2)cc1 (stereo not drawn)	n	n	n	n	n	x	x	x	x
COc1ccc(CNC(=O)CN(Cc2ccccc2)S(=O)(=O)c2ccc(Cl)cc2)cc1	28.9	n	20.9	n	n	n	n	n	10.2
C[C@@H]1CN([C@H](C)CO)C(=O)c2cc(NC(=O)Nc3ccc(F)cc3)ccc2O[C@@H](C)CCCCO[C@H]1CN(C)S(=O)(=O)c1ccc(Cl)cc1	32	n	13	n	n	n	n	34	17

Screening data from PubChem.
